The results in this text go back to PubChem BioAssay (NCATS).

The nature of test [1]: qHTS assay for small molecule agonists of the antioxidant response element (ARE) signaling pathway (AID 651741; active = well fitted activation curve with a large enough effect in the signal ratio; the % refers to the signal ratio; also: potency is read from the fitted curve at half-maximal effect; as to activation: % of control where 0% means no effect). In short, it runs like this: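 Quantitative HTS in HepG2 cells stably expressing an ARE-beta-lactamase reporter; 16 h compound exposure at 37 C, followed by 2 h room-temperature incubation with LiveBLAzer B/G FRET substrate and fluorescence measurement.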
Test [2] is described as follows: qHTS assay for small molecule activators of the p53 signaling pathway (AID 651743; active = well fitted activation curve with a large enough effect in the signal ratio, not every such curve was filed as active; the % refers to the signal ratio; also: potency is read from the fitted curve at half-maximal effect; as to activation: series mostly up to about 92 µM; % of control where 0% means no effect). The conditions noted are these: HCT-116 p53RE-bla, beta-lactamase FRET ratio, 16 h; activation: hits give high values. In short, it runs like this: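 Read-out is fluorescence intensity from the LiveBLAzer B/G FRET substrate, added for 2 hours at room temperature after HCT-116 p53RE-bla cells had been incubated with compounds for 16 hours at 37 C.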
A general note: In qHTS, concentration-response curves come from the screen itself.

Test [3] can be described thus: qHTS assay for small molecule activators of the nuclear factor-kappa B (NF-kB) signaling pathway (AID 651749; active = well fitted activation curve with a large enough effect in the signal ratio; the % refers to the signal ratio; also: series mostly up to about 77 µM; % of control where 0% means no effect). The conditions noted are these: NF-kB-bla ME-180 cells, beta-lactamase FRET ratio, 16 h; hits give high values. In short, it runs like this:
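Readout: beta-lactamase reporter driven by an NF-kB response element, detected fluorescently as loss of FRET. Cells were the ME-180 line, treated 16 hr at 37C with pin-transferred compound.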

Test [4] is described as follows: qHTS assay for small molecule disruptors of the mitochondrial membrane potential - 1 hr assay (AID 651754; calls by dose curve; also: nearly all actives have a fitted effect of over 35% in size; also: potency is read from the fitted curve at half-maximal effect). In short, it runs like this:
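HepG2 cells, attached overnight, were exposed to compound for 1 hr at 37C, then stained 30 min with a potentiometric dye. Ratio of red aggregate (590nm) to green monomer (535nm) fluorescence reports membrane potential; collapse shifts signal toward green.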

The nature of test [5]: qHTS assay for small molecule disruptors of the mitochondrial membrane potential - 5 hr assay (AID 651755; calls by dose curve; also: nearly all actives have a fitted effect of over 40% in size; also: potency is read from the fitted curve at half-maximal effect). In short, it runs like this: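 HepG2, 2,000 cells/well, overnight attach; cpd or DMSO 5 hr, 37C/5% CO2; Mito-MPS 30 min 37C; fluor 490/535 + 540/590 nm.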
The target in test [6] is Tumor necrosis factor (Homo sapiens) (UniProt P01375). As to the kind of experiment: qHTS assay to identify small molecules that stimulate Tumor Necrosis Factor-alpha (TNF-alpha) secretion (AID 651757; active = well fitted curve in the direction sought with a large enough effect in the signal ratio; the % refers to the signal ratio; also: 0% is about no effect). In a few lines:
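THP-1 cells (3000/well) exposed to compounds 17 hrs at 37 C. Secreted TNF-alpha detected by HTRF with cryptate- and XL665-labeled anti-TNF-alpha antibodies after 3 hr at room temperature.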

A short description of test [7]: qHTS assay for environmental chemicals that activate the Aryl hydrocarbon Receptor (AhR) signaling pathway (AID 651777). Also: nearly all actives have a fitted effect of over 15% in size. Also: potency is read from the fitted curve at half-maximal effect. As to activation: % of control where 0% means no effect. The conditions noted are these: 1A2-DRE human hepatoma cells, luciferase, 24 h; activation: hits give high values. In short, it runs like this: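 Induction of CYP1A2 transcription through AhR is detected by luciferase in 1A2-DRE hepatoma cells. Compounds or DMSO act for 24 hr at 37 C before a 30 min One-Glo step at room temperature.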

In test [8] the target is Peroxisome proliferator-activated receptor alpha (Homo sapiens) (UniProt Q07869). The experiment in a line: qHTS assay for small molecule agonists of the peroxisome proliferator-activated receptor alpha (PPARalpha) signaling pathway (AID 651778). Also: potency is read from the fitted curve at half-maximal effect. As to max response: % of control where 0% means no effect. The settings on record: PathHunter PPARalpha complementation, chemiluminescence, 6 h; max response: hits give high values. In short, it runs like this:
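Chemiluminescence from complemented enzyme reported PPARalpha activation in cells after 6 hr of compound treatment at 37 C. The detection reagent was incubated for 60 min at room temperature, and compounds were scored as agonists.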

In test [9] the target is Nuclear receptor ROR-gamma (Homo sapiens) (UniProt P51449). As to the kind of experiment: qHTS assay for small molecule antagonists of the retinoid-related orphan receptor gamma (ROR-gamma) signaling pathway (AID 651802). Also: nearly all actives have a fitted effect of over 60% in size. Also: potency is read from the fitted curve at half-maximal effect. In a few lines: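 CHO cells with TET-inducible ROR-gamma and RORE-luciferase reporter, dosed then doxycycline-induced. After 16 h at 37C, One-Glo luminescence read; decreased signal indicates antagonism.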
Chain of Nuclear receptor ROR-gamma (Homo sapiens) (P51449 whole entry, looked up): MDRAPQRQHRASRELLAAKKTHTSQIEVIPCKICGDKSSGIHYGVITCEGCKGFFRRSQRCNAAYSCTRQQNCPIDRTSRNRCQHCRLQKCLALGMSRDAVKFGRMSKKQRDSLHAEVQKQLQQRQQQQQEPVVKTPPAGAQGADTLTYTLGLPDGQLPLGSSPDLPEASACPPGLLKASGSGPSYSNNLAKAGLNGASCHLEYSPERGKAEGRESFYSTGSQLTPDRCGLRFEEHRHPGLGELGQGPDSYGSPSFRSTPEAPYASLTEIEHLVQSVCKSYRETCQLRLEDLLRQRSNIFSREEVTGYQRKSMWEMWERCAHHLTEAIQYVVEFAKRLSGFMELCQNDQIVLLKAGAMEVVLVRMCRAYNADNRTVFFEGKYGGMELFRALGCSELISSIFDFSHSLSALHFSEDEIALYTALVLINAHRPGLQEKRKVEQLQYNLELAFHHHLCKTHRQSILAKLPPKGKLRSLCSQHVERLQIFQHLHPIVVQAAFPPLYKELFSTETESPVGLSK

Test [10] is described as follows: qHTS assay for small molecule agonists of the antioxidant response element (ARE) signaling pathway measured by Nrf2-dependant transcriptional activity (AID 720636; active = well fitted curve in the direction sought with a large enough effect in the repeat runs; an effect the other way counts as inactive or inconclusive; also: potency is read from the fitted curve at half-maximal effect;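 as to activation: HepG2 cells with an ARE-driven luciferase reporter; % of control where 0% means no effect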). In a few lines:
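We exposed ARE-luc HepG2 cells, seeded in assay medium with 1% dialyzed FBS and allowed 6 hr to adhere, to test compounds overnight (16 hr, 37 C) before measuring luciferase with ONE-Glo.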

Test [11] is described as follows: qHTS assay for small molecule antagonists of the retinoid-related orphan receptor gamma (ROR-gamma) signaling pathway - cell viability counter screen (AID 720652; active = well fitted curve in the direction sought with a large enough effect in the repeat runs; an effect the other way counts as inactive or inconclusive;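 also: series mostly up to about 92 µM; compound exposure lasted 16 hr before ATP read; % is scaled to controls: 0 for no effect and ±100 for the full control effect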). In short, it runs like this:
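CHO cells carrying TET-inducible ROR and RORE-luciferase reporter, plated 5 hr, then dosed with compound plus doxycycline. After 16 hr at 37 C, viability read as intracellular ATP by CellTiter-Glo luminescence.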

Test [12] in a line: qHTS assay for small molecule agonists of the antioxidant response element (ARE) signaling pathway measured by Nrf2-dependant transcriptional activity - cell viability counter screen (AID 720653; active = well fitted curve in the direction sought with a large enough effect in the repeat runs; an effect the other way counts as inactive or inconclusive; also: % is scaled to controls: 0 for no effect and ±100 for the full control effect). The conditions noted are these: ARE-bla HepG2 viability, CellTiter-Glo ATP luminescence, 16 h; hits give low values. In short, it runs like this: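 Cytotoxicity counter screen: intracellular ATP quantified by CellTiter-Glo luminescence in the same ARE-bla HepG2 plates, after 16 h compound exposure and a 2 h beta-lactamase substrate step.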

Test [13] concerns the target Tyrosine-protein kinase Yes (Homo sapiens) (UniProt P07947). As to the kind of experiment: qHTS for small molecule inhibitors of Yes1 kinase: Primary Screen (AID 686947).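 Also: plate controls were DMSO with enzyme for no effect and no-enzyme DMSO wells for full effect; nearly all actives have a fitted effect of over 60% in size.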 In short, it runs like this: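 Yes1 (4 nM) preincubated 20 min with compound, then 60 min room-temperature reaction with 0.1 mM ATP and 0.3 mg/mL poly(E4Y) in pH 7.5 Tris, 10 mM MgCl2. ADP measured by ADP-Glo luminescence, normalised to enzyme/no-enzyme controls.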

Test [14] in a line: qHTS for small molecule inhibitors of Yes1 kinase: Counter Assay (AID 686950).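 Also: no kinase present so only ADP-Glo detection of a fixed ADP amount is tested; luminescence from ADP-Glo reporting ADP in a fixed ATP and ADP mixture; series mostly up to about 77 µM; 0% = DMSO wells with ATP plus ADP and -100% = ATP-only wells without ADP.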 In a few lines:
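Luminescence read-out from ADP-Glo quantifies a fixed ADP amount (0.02 mM ADP with 0.08 mM ATP) after 60 min at room temperature; signal is normalized between DMSO wells with ATP/ADP and with 0.1 mM ATP alone.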

“And” between values parts separate entries of the source, which are not always exact repeats. Equal values may be shown once. A number with no mark means an inactive call. Inconclusive results are not listed. The source made the active and inactive calls. Unless noted, calls follow the shape of the dose curve; as a rule, active = well fitted curve in the direction sought with a large enough effect; inconclusive = small, poorly fitted or top-dose-only effect, or another doubt; inactive = no such curve, though single readings can be large; an effect the other way counts as inactive or inconclusive.

Chain of Peroxisome proliferator-activated receptor alpha (Homo sapiens) (Q07869 whole entry, looked up): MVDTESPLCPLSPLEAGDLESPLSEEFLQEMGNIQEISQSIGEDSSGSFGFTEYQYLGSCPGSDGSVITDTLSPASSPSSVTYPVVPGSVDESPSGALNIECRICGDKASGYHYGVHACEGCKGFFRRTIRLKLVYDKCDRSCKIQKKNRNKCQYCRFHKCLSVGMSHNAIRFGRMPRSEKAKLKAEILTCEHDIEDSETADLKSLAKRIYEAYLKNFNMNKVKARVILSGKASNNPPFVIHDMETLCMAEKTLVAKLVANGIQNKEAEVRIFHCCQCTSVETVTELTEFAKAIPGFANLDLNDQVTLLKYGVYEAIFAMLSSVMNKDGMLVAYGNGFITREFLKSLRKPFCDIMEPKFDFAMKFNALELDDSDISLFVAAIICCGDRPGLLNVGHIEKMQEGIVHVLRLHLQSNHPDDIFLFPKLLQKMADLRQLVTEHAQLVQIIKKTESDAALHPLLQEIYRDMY
Chain of Tumor necrosis factor (Homo sapiens) (P01375 whole entry, looked up): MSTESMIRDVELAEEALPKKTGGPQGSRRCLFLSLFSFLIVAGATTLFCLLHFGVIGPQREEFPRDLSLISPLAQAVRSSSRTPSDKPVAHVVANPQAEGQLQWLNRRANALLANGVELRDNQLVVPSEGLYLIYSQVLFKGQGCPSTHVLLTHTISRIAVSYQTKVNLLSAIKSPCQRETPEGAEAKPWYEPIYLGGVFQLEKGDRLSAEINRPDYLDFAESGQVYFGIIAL
Chain of Tyrosine-protein kinase Yes (Homo sapiens) (P07947 whole entry, looked up): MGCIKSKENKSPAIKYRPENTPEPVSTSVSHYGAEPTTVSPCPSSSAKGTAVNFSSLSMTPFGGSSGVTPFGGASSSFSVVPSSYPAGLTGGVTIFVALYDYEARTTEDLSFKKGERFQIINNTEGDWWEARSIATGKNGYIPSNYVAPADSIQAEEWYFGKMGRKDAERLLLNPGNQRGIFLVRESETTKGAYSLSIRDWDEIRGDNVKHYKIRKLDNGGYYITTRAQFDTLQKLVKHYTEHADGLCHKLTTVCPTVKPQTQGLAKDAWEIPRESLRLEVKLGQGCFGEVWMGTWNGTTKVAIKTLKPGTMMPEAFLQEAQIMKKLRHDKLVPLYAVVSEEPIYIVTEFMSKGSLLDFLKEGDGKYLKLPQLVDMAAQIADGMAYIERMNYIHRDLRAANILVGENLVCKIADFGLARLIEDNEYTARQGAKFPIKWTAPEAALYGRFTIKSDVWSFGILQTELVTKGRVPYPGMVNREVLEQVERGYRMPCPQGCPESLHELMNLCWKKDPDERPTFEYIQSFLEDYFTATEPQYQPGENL

As to `CC(O)C(=O)O` (stereo not given), the Potency entry in test [1], in [4], in test [5], in test [9], in test [10] and in [11] was “inactive” each time. In addition, the activation in [2] was -0.0251%; in [3] it was -0.579%; in [7], -0.164%. Besides, the compound was called inactive in [6]. Also, the max response is -0.871% in test [8] and -3.07% in test [12].
Consider `Cc1cc(=O)n(-c2ccccc2)n1C`, for which the Potency result in test [1] and in test [10] was “inactive” each time. The activation in test [2] is 0.703%; in test [3] it was -1.22%; in test [7], -0.814%. The max response was 0.347% in test [8] and -4.23% in [12].
As to `CC/C(=C(/CC)c1ccc(O)cc1)c1ccc(O)cc1`, the Potency in [1] was 24.3 µM (active) and 29.8 µM (active). Moreover, the activation in test [2] is 37.6%; in test [7], -2.75% and -1.46%. For the same compound, the result in test [6] was inactive. For the same compound, the max response is -0.699% and -4.24% in [8]; 6.27% and -6.2% in [12]. Further, the Potency entry in test [10] is “inactive”.
As to `Oc1c(Cl)cc(Cl)cc1Sc1cc(Cl)cc(Cl)c1O`, the Potency is 7.94 µM (active) and 14.1 µM (active) in [2]; 10.6 µM (active) in test [4]; 13.3 µM (active) in test [5]; 28.2 µM (active) and 25.1 µM (active) in [8]; 4.73 µM (active) in test [9]. Moreover, in test [6], the compound was classed as inactive. Also, the activation in test [7] was 4.24% and -3.25%. Moreover, the Potency entry in [10] and in test [11] was “inactive” each time.
Regarding `Oc1c(I)cc(Cl)c2cccnc12`, the Potency is 26.6 µM (active) in test [1], 44.7 µM (active) in test [7], 23.7 µM (active) in [9] and 5.96 µM (active) in [10]. Besides, the activation in [2] is 24.3%. For the same compound, the compound was classed as inactive in test [6]. Also, the figures for the max response in test [8] and in [12] were 1.34% and -8.01%, respectively.
On to `COc1cccc2c1C(=O)c1c(O)c3c(c(O)c1C2=O)C[C@@](O)(C(C)=O)C[C@@H]3O[C@H]1C[C@H](N)[C@H](O)[C@H](C)O1`, for which the Potency is 6.68 µM (active) in test [4], 5.96 µM (active) in test [5] and 18.8 µM (active) in test [9].
As for `NC(=NCCCCCCN=C(N)/N=C(\N)Nc1ccc(Cl)cc1)/N=C(\N)Nc1ccc(Cl)cc1`, the call in test [6] was inactive. The activation in [7] is 2.77% and -7.14% and -8.81%. Moreover, in [9], the Potency was 26.6 µM (active). For the same compound, in test [10], the Potency result is “inactive”. For the same compound, the max response in test [12] was -4.14%.
As to `Oc1ccc(Cl)cc1Sc1cc(Cl)ccc1O`, the compound was classed as inactive in test [6]. The activation in test [7] is 6.02%.
Regarding `Nc1ccn([C@@H]2O[C@H](CO)[C@@H](O)C2(F)F)c(=O)n1`, the call in test [13] and in test [14] was inactive.
